In PubChem BioAssay one finds composite z-score and z-score data, which are given here for 14 molecules.

Active and inactive are the calls of the source.

The nature of assay [1]: binders of probe aFSTL3 on microarray, primary screen, stem cell growth factor project, biochemical, small-molecule microarray, fluorescence 635/667 (AID 1064).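 Further: measures binding of the biotinylated anti-FSTL3 antibody to printed compounds.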 The following applies: higher = more signal.
A short description of assay [2]: binders from COS7 lysate, DM2A8 probe, primary screen, torsin A project, cell lysate, small-molecule microarray, fluorescence 635/667 (AID 1065). The following applies: higher = more signal, COS7 lysate expressing mutant human TOR1A.
Assay [3] can be described thus: binders of probe aFGF2 on microarray, primary screen, stem cell growth factor project, biochemical, small-molecule microarray, fluorescence 635/667 (AID 1067).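 Further: measures binding of biotinylated aFGF2 protein to printed compounds on slides; z-score merges feature fluorescence and signal-to-noise across triplicate slides.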 The following applies: higher = more signal.
A short description of assay [4]: binders of probe aFGF10 on microarray, primary screen, stem cell growth factor project, biochemical, small-molecule microarray, fluorescence 635/667 (AID 1071).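 Further: score merges 667 nm spot intensity and signal to noise from triplicate slides.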 The following applies: higher = more signal.
For assay [5], the target named is Neurogenic locus notch homolog protein 2 (Homo sapiens) (UniProt Q04721). Put plainly: Notch2 binders on small-molecule microarrays, primary screen, biochemical, small-molecule microarray, 635 nm fluorescence, stem cell growth factors (AID 1073). The following applies: Notch2 binding, higher = more signal.
Sequence of Neurogenic locus notch homolog protein 2 (Homo sapiens) (Q04721 whole entry, looked up, canonical isoform): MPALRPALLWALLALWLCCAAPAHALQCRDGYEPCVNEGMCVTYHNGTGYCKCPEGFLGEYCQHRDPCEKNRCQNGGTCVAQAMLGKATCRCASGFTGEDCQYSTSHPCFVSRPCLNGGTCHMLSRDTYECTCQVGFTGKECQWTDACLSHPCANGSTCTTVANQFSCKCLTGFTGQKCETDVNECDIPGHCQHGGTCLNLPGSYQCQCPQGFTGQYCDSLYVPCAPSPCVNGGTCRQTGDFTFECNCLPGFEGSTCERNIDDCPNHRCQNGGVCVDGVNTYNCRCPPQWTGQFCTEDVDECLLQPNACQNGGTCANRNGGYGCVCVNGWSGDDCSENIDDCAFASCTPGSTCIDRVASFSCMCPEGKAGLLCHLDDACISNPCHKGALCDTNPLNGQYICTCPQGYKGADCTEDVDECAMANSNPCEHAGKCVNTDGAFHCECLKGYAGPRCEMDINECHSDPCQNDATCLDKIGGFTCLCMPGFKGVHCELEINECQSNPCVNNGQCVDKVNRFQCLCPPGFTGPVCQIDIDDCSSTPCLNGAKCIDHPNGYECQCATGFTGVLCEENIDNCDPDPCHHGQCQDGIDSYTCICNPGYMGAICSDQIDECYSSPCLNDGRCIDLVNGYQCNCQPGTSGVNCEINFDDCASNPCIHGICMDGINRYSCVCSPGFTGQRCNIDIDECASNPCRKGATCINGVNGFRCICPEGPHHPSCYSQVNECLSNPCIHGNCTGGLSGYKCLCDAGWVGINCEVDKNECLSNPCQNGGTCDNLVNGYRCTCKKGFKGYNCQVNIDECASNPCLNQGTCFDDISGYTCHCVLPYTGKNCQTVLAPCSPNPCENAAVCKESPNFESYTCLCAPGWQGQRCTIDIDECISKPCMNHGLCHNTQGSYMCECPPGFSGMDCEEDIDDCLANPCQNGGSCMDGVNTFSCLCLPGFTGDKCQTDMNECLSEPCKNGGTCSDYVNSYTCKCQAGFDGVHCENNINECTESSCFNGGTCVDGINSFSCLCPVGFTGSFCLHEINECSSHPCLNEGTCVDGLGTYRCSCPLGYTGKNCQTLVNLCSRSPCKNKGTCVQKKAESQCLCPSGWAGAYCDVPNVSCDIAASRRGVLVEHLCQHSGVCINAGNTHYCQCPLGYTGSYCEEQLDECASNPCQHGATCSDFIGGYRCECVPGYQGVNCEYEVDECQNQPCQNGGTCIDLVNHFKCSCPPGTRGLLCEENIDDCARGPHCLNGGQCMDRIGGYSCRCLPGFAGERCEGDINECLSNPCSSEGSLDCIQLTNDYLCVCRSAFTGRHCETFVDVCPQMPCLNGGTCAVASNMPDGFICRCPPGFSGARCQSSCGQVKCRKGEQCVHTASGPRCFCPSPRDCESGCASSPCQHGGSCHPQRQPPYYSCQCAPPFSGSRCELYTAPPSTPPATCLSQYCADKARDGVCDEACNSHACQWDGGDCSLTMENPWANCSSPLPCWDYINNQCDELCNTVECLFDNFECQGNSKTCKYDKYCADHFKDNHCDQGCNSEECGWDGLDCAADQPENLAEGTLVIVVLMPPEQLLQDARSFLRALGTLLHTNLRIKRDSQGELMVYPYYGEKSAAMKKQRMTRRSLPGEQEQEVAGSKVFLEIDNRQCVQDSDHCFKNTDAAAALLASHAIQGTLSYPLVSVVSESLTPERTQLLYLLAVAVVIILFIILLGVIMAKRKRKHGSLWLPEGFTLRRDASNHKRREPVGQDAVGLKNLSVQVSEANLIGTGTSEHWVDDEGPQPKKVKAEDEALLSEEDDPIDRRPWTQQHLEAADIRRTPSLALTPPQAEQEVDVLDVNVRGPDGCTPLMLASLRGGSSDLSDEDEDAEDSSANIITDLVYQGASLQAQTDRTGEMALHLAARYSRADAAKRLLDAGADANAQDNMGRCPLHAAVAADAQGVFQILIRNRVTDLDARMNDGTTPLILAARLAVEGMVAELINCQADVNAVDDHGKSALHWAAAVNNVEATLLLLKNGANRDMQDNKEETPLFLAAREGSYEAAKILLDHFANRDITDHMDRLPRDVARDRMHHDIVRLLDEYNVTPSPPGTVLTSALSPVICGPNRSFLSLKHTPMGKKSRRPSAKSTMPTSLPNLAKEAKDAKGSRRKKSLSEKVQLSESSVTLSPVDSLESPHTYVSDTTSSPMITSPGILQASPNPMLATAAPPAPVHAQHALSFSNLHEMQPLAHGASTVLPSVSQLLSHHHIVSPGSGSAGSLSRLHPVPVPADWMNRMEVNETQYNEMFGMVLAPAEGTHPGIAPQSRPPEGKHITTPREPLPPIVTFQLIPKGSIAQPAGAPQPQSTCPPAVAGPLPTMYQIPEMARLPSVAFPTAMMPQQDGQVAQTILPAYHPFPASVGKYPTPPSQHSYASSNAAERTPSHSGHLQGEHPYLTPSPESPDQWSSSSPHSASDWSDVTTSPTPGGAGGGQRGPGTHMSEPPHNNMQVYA
Assay [6] addresses Pro-neuregulin-1, membrane-bound isoform (Homo sapiens) (UniProt Q02297). As to the kind of experiment: NRG1 binders on small-molecule microarrays, primary screen, psychiatric disease protein project, biochemical, small-molecule microarray, fluorescence 635/667 (AID 1075).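 Further: score combines 667 nm spot fluorescence with signal to noise.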 The settings on record: NRG1 binding, 635 nm fluorescence, higher = more signal.
In assay [7] the test system is Neuregulin-1 EGF-like domain. Put plainly: binders of neuregulin-1 EGF-like domain, primary screen, biochemical, small-molecule microarray, 635 nm fluorescence (AID 1081).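 Further: binding of the protein to compounds printed on small-molecule microarray slides.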 The settings on record: small-molecule microarray binding, higher = more signal.
Assay [8] in a line: FRG1 promoter luciferase signal modulators, primary screen, FRG1 inhibition for FSHD, cell-based, C2C12 myotubes, firefly/Renilla luciferase, luminescence (AID 1084). The following applies: higher = more signal, called active from +8 up or from −8 down.
The nature of assay [9]: binders of probe aFST on microarray, primary screen, stem cell growth factor project, biochemical, small-molecule microarray, fluorescence 635/667 (AID 1086).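 Further: score merges 667 nm fluorescence with signal-to-noise of each printed compound spot.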 The settings on record: higher = more signal.
A short description of assay [10]: binders of probe aHhip on microarray, primary screen, stem cell growth factor project, biochemical, small-molecule microarray, fluorescence 635/667 (AID 1087).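 Further: score merges spot fluorescence at 667nm with spot signal to noise ratio.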 The following applies: higher = more signal.

Sequence of Pro-neuregulin-1, membrane-bound isoform (Homo sapiens) (Q02297 whole entry, looked up, the tested form may be a part, canonical isoform): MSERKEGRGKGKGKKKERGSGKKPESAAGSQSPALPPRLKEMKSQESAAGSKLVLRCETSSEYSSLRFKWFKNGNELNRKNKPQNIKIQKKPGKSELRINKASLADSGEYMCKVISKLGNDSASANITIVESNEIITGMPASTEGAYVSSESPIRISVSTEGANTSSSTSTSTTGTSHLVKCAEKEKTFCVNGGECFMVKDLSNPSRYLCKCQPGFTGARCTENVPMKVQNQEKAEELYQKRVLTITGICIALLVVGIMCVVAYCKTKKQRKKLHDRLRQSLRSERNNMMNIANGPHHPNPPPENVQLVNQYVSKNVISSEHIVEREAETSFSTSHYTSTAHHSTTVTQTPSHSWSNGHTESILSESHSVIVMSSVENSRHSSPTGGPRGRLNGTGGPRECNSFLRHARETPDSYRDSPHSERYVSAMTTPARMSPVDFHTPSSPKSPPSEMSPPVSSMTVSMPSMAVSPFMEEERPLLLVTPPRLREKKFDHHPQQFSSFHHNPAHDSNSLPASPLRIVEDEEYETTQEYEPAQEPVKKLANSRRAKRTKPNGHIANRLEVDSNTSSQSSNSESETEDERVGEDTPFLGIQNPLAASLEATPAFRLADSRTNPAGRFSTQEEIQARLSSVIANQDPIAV

For the molecule `COc1ccc([Si](C)(C)[C@@H]2[C@@H](CC(=O)N3CCC[C@H]3CO)O[C@]3(C(=O)N(Cc4cccc(I)c4)c4ccccc43)[C@H]2C)cc1`, the composite z-score in [1] is 0.07; in [2], 1.29; in assay [3], -0.137; in assay [4] it was 0.192; in assay [5], 1.08; in assay [6], 0.916. Also, the results for the composite z-score in [7], in [9] and in assay [10] were 1.17, 0.453 and -0.0994, respectively. Besides, in assay [8], the z-score is -1.06 (inactive).

For the molecule `CCOC(=O)C[C@H]1[C@H](OC(=O)c2ccc(C(=O)c3ccccc3)cc2)[C@@H](NC(=O)Cc2ccc(OC)cc2)c2cc(OCCCO)ccc2N1C(=O)c1ccc2ccccc2n1`, the composite z-score in assay [1] was -0.537; in assay [2], 0.0267; in [3] it was -0.0887; in [4], 0.371; in [5], 0.298; in assay [6] it was 0.843. For the same molecule, the composite z-score in assay [7] was 0.325; in [9], 0.612; in assay [10], -0.0994. Also, the z-score in assay [8] was -2.62 (inactive).

In the case of `COCC(=C=CC[C@H](O)c1cccc(OCCO)c1)C[C@H](O)c1cc(Cl)cc(Cl)c1O`, the composite z-score is -0.173 in assay [1]; 0.0375 in assay [2]; -0.045 in assay [3]; 0.502 in assay [4]; 0.524 in [5]; 0.79 in assay [6]. Also, the composite z-score is 1.38 in assay [7], 0.181 in [9] and -0.281 in assay [10]. In addition, the z-score in assay [8] was -0.578 (inactive).

Turning to `O=C1O[C@H](c2ccccc2)[C@H](c2ccccc2)N2[C@H]1[C@@H](C(=O)NC[C@H](O)c1ccccc1)[C@]1(C(=O)Nc3ccccc31)[C@H]2c1ccc(O)cc1`, the composite z-score in assay [1] was -0.0095; in [2] it was 0.298; in [3], -0.0342; in assay [4], -0.111; in assay [5], 0.633; in [6], -0.199. Moreover, the composite z-score in assay [7] came to 1.19; in assay [9], 0.153; in assay [10], 0.0542. In assay [8], the z-score is 0.484 (inactive).

Turning to `COCCOC(=O)N1C(=O)[C@@]2(c3cc(C#CCCO)ccc31)[C@H](c1ccc(OCCO)cc1)N1[C@H](c3ccccc3)[C@H](c3ccccc3)OC(=O)[C@H]1[C@@H]2C(N)=O`, the composite z-score in assay [1] is -0.139; in assay [2], 0.947; in assay [3] it was -0.0182; in assay [4] it was 0.916; in [5], 1.16; in assay [6] it was 0.741. Further, the composite z-score in assay [7] is 1.23; in assay [9], 0.177; in assay [10], -0.239. Further, the z-score in assay [8] is -0.485 (inactive).

Consider `C=CC[C@@]1(C(=O)N2CCCCC2)N=C(c2ccc(OCCCO)cc2)O[C@@H]1c1ccccc1CN=[N+]=[N-]`, for which the composite z-score in assay [1] amounted to 0.134; in assay [2] it was 0.432; in assay [3], 0.084; in assay [4], 0.378; in assay [5] it was 1.6; in [6], 1.8. The composite z-score in assay [7] is 1.32; in assay [9], 0.938; in assay [10], -0.219. Besides, the z-score in [8] is -1.43 (inactive).

As for `COc1cc2c(cc1O)C(c1cccs1)N(Cc1cccc(OC(F)(F)F)c1)CC2` (stereo not given), the composite z-score in assay [1] is 0.0011; in assay [2] it was 0.61; in assay [3] it was -0.114; in assay [4] it was -0.0012; in assay [5], 0.192; in [6], 1.39. For the same molecule, the values for the composite z-score in assay [7], in assay [9] and in [10] were 0.774, -0.146 and -0.164, respectively. In [8], the z-score is -0.79 (inactive).

With `COc1cc(CO)cc(I)c1O[C@H]1C=C(C(=O)NCCO)C[C@@H](NC[C@@H]2CCCO2)[C@@H]1O`, the composite z-score was -0.281 in assay [1]; 0.445 in assay [2]; -0.085 in assay [3]; 0.674 in assay [4]; 0.041 in [5]; 0.625 in [6]. Also, the composite z-score in assay [7] is 1.09; in assay [9], 0.59; in assay [10], -0.169. The z-score in assay [8] is -0.225 (inactive).

In the case of `CCOC(=O)C1=C[C@@H](C(C)C)N(S(=O)(=O)c2ccc(C)cc2)[C@H]1c1ccccc1F`, the composite z-score in [1] is -0.487; in assay [2] it was 0.267; in [3], -0.0924; in assay [4], 0.817; in [5], 1.65; in assay [6] it was 1.23. Moreover, the composite z-score was 1.1 in [7], 0.904 in assay [9] and -0.305 in assay [10]. The z-score in assay [8] is -1.83 (inactive).

Turning to `C=C[C@H](C)[C@@H](OC(=O)Nc1ccc(SC)cc1)c1ccc(O)c2ccccc12`, the composite z-score in [1] is -0.151; in [2], 0.152; in [3], 0.0111; in [4], 0.358; in assay [5], 0.68; in assay [6] it was 0.423. Further, the composite z-score in [7] was 1.43; in [9] it was 0.455; in assay [10] it was -0.0994. In addition, in assay [8], the z-score is 5.42 (inactive).

Turning to `CCOC(=O)C[C@H]1[C@H](OC(=O)c2ccc(-c3ccccc3)cc2)[C@@H](NC(=O)c2ccccc2)c2cc(OCCCO)ccc2N1C(=O)Cc1ccc(OC)cc1`, the composite z-score in assay [1] was -0.287; in [2] it was -0.0212; in [3] it was -0.163; in assay [4], 0.0185; in assay [5] it was -0.639; in assay [6], -0.31. Also, the composite z-score in [7] is -0.198; in [9], -0.0166; in assay [10] it was -0.374. In assay [8], the z-score is -0.304 (inactive).

For `C=C(CCCC)C(=O)CC[C@@H](OC(C)=O)c1ccc(CO)o1`, the composite z-score in assay [1] is -0.327; in assay [2] it was 0.349; in assay [3], -0.0729; in assay [4], 0.726; in [5] it was -0.426; in [6] it was -0.306. Also, the composite z-score in assay [7] was -0.0318; in assay [9] it was 0.911; in assay [10], 0.0505. In assay [8], the z-score is 0.514 (inactive).

For the molecule `COCCOC(=O)N1C(=O)[C@@]2(c3ccccc31)[C@H](c1ccc(OCCO)cc1)N1[C@H](c3ccccc3)[C@H](c3ccccc3)OC(=O)[C@H]1[C@@H]2C(=O)N1CCc2cc(OC)c(OC)cc2C1`, the composite z-score was -0.128 in assay [1]; 0.974 in assay [2]; 0.123 in assay [3]; 1.15 in [4]; 1.33 in assay [5]; 1.29 in assay [6]. Moreover, the figures for the composite z-score in assay [7], in assay [9] and in assay [10] were 1.28, 0.799 and 0.176, respectively. For the same molecule, the z-score in [8] is -1.82 (inactive).

For `COCCOC(=O)N1C(=O)[C@@]2(c3cc(C#Cc4ccc(OC)cc4)ccc31)[C@H](c1ccc(O)cc1)N1[C@H](c3ccccc3)[C@H](c3ccccc3)OC(=O)[C@H]1[C@@H]2C(=O)Nc1nc2ccccc2s1`, the composite z-score in assay [1] was -0.304; in assay [2], 0.262; in assay [3], -0.0724; in assay [4] it was 0.554; in assay [5] it was 1.29; in assay [6] it was 1.06. The composite z-score is 1.24 in assay [7], 0.251 in assay [9] and -0.249 in assay [10]. Besides, the z-score in assay [8] is 2.63 (inactive).
